Compounds without any hit were thinned out: in the full panel of roughly 83,000, 20% have a hit.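 Cell lines were cultured in 96-well plates, exposed to a single compound concentration, and assessed for percent growth 48 hours later.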 Unmarked numbers belong to inactive results. Calls of active or inactive are those of the source. Rule for the calls: active = growth percent below 10; inactive = the rest.
Legend:
Experiment in all cases: NCI-60 one-dose screen, 48 h (100 = growth as untreated, 0 = no growth, -100 = all killed)
Settings in all cases: 10 µM
NCI-H23 lung = system: NCI-H23 lung
NCI-H226 lung = system: NCI-H226 lung
NCI-H322M lung = system: NCI-H322M lung
HOP-62 NSCLC = system: HOP-62 NSCLC
NCI-H460 lung = system: NCI-H460 lung
HOP-92 NSCLC = system: HOP-92 NSCLC
NCI-H522 lung = system: NCI-H522 lung
A549/ATCC NSCLC = system: A549/ATCC NSCLC
786-0 renal = system: 786-0 renal
COLO 205 colon = system: COLO 205 colon
DU-145 prostate = system: DU-145 prostate
K-562 leukemia = system: K-562 leukemia
MALME-3M melanoma = system: MALME-3M melanoma
MDA-MB-231 breast = system: MDA-MB-231 breast
SF-268 CNS = system: SF-268 CNS
SF-295 CNS = system: SF-295 CNS
SF-539 CNS = system: SF-539 CNS
UACC-257 melanoma = system: UACC-257 melanoma
M14 melanoma = system: M14 melanoma

Row | Compound | growth (NCI-H23 lung) | growth (NCI-H226 lung) | growth (NCI-H322M lung) | growth (HOP-62 NSCLC) | growth (NCI-H460 lung) | growth (HOP-92 NSCLC) | growth (NCI-H522 lung) | growth (A549/ATCC NSCLC) | growth (786-0 renal) | growth (COLO 205 colon) | growth (DU-145 prostate) | growth (K-562 leukemia) | growth (MALME-3M melanoma) | growth (MDA-MB-231 breast) | growth (SF-268 CNS) | growth (SF-295 CNS) | growth (SF-539 CNS) | growth (UACC-257 melanoma) | growth (M14 melanoma)
1 | COc1nccnc1NS(=O)(=O)c1ccc(NC2=C(Cl)C(=O)c3nc(C)ccc3C2=O)cc1 | 83.7% | 93.4% | 101% | 101% | 118% | 116% | 88% | 105% | 99.9% | 134% | 107% | 96.3% | 100% | 91.1% | 92.9% | 97.5% | 94% | 101% | 112%
2 | O=C(NO)c1ccc(CNc2nc(-c3ccccc3)c3ccccc3n2)cc1 | -49% (active) | 6.26% (active) | 11% | 0.931% (active) | 4.48% (active) | -35.6% (active) | -30.9% (active) | 12.3% | 10.9% | -80.4% (active) | 10.2% | 9.84% (active) | -34.4% (active) | -21.8% (active) | 7.8% (active) | -49% (active) | 1.02% (active) | 1.34% (active) | 9.54% (active)
3 | O=c1[nH]c2ccccc2cc1CSc1ccc(Nc2nccc(-c3ccc(C(F)(F)F)cc3)n2)cc1 | 35.3% | -27.2% (active) | 23.8% | -14% (active) | 2.12% (active) | -1.46% (active) | 28.3% | -16.8% (active) | -49.7% (active) | 18% | 32.3% | 54.9% | 6.21% (active) | 11.9% | 40.4% | -62.6% (active) | 12% | 90% | 80.1%
4 | Brc1ccc(N/N=C/c2c[nH]c3ccccc23)nc1 | 41.1% | 35.5% | 47.6% | 32% | 9% (active) | -28.4% (active) | 24.9% | 37.7% | 0.458% (active) | 48.8% | 37.7% | 11.7% | 64.1% | -26% (active) | 21.4% | 25.3% | 21% | 70.8% | 14.3%
5 | C#CCNC(=O)CCC(=O)OC[C@]12CC[C@@H](C(=C)C)[C@@H]1C1CC[C@@H]3[C@@]4(C)CCCNC(C)(C)[C@@H]4CC[C@@]3(C)[C@]1(C)CC2 (some centres undefined) | -91.8% (active) | -80.8% (active) | 39.2% | -23.9% (active) | -74% (active) | -14.4% (active) | -82.7% (active) | -76.5% (active) | -58.3% (active) | -83% (active) | 17.8% | 3.14% (active) | -93.6% (active) | -47.9% (active) | 42.8% | -85.5% (active) | -99.3% (active) | -78.4% (active) | -80.4% (active)
6 | COc1ccc2[nH]c(=O)c(CSc3ccc(Nc4nccc(-c5ccc(Cl)cc5)n4)cc3)cc2c1 | 83.9% | 38.8% | 95.7% | 104% | 112% | 93.2% | 86.7% | 98.1% | 109% | 108% | 111% | 81.9% | 113% | 90.1% | 99.9% | 102% | -41% (active) | 120% | 109%
7 | CCCCSc1nc(Nc2ccc(/C(C)=N/NC(N)=S)cc2)c(C#N)c(-c2ccc(F)cc2)n1 | 21% | 20.7% | 53.8% | 22.7% | 18.4% | -18.5% (active) | 43.9% | 8.95% (active) | -20.5% (active) | 47.1% | 41.5% | 71.9% | 33.9% | 3.28% (active) | 90.1% | 28.5% | -13.5% (active) | 78.6% | 79%
8 | COc1cc(NC(=O)CSc2nnc(-c3ccc4nc(-c5ccc(Cl)cc5)[nH]c4c3)o2)cc(OC)c1OC | 40.3% | 38.7% | 90.8% | 89.7% | 67.2% | 128% | 45.1% | 90.4% | 78.3% | 82.4% | 73.8% | 31.3% | 66.5% | 75.2% | 76.1% | 48% | 43.7% | 94.4% | 69.5%
9 | O=C(CNc1nc(-c2ccccc2)cs1)Nc1ccc(Cl)cc1 | -93.8% (active) | -62.5% (active) | -98% (active) | -76.1% (active) | -51.2% (active) | -71.9% (active) | -80.2% (active) | -49.8% (active) | -72.8% (active) | -80.1% (active) | -93.3% (active) | -16.4% (active) | -90.3% (active) | -94.3% (active) | -49% (active) | -96.9% (active) | -98.8% (active) | -78.8% (active) | -90.9% (active)
10 | Cc1ccc(-c2nc(Nc3ccccc3C(=O)O)c3ccccc3n2)cc1 | -4.11% (active) | 15.3% | 33.8% | 28.3% | -9.44% (active) | -19.5% (active) | 33.2% | 30.5% | 18.7% | 80.9% | 19.4% | 17.6% | 19.6% | 35.4% | 11.2% | 5.81% (active) | 21.3% | 28.6% | 12.6%
11 | O=S(=O)(Nc1ncccn1)c1ccc(-n2c(-c3ccccc3)nc(-c3ccccc3)c2-c2ccccc2)cc1 | 95.4% | 87.8% | 96.4% | 100% | 88.1% | 109% | 94.4% | 89.7% | 88% | 130% | 101% | 92.6% | 111% | 87.7% | 85% | 65.9% | 83.4% | 118% | 102%
12 | CCOC(=O)CNC(=O)CN(Cc1ccccc1)C(=O)[C@@]1(C)CCC[C@]2(C)[C@H]3C[C@H]4C(C(C)C)=C[C@]3(CC[C@H]21)[C@@H]1C(=O)OC(=O)[C@@H]14 | 46.6% | 71.3% | 106% | 82.8% | 61.1% | 74.6% | 35.6% | 53.9% | 84.7% | 103% | 92.8% | 24.9% | 101% | 88.1% | 92.7% | 48.6% | 91.8% | 89.5% | 73.3%
13 | CCN1CCN(Cc2ccc(C(=O)Nc3cccc(-c4cn(-c5ccc6oc(=O)ccc6c5)nn4)c3)cc2C(F)(F)F)CC1 | -100% (active) | -82.1% (active) | -100% (active) | -99.5% (active) | -100% (active) | -18% (active) | -100% (active) | -100% (active) | -100% (active) | 48.1% | -100% (active) | -61.7% (active) | -100% (active) | -100% (active) | -32.5% (active) | -100% (active) | -100% (active) | -49.9% (active) | -100% (active)
14 | Clc1cccc(N/N=C/c2c[nH]c3ccccc23)n1 | 57.3% | 50.7% | 65.9% | 46.9% | 28.9% | -10.8% (active) | 16.1% | 56.4% | 13.7% | 37.2% | 48.7% | 13.8% | 50.6% | -0.126% (active) | 19.9% | 49.5% | 6.26% (active) | 68% | 43.6%
15 | COc1ccc2cc([C@H](C)C(=O)NCc3ccccc3)ccc2c1 | 33.6% | 59.5% | 49.7% | 41.8% | 17.7% | 104% | -5.33% (active) | 59.7% | 59.7% | 0.915% (active) | 29.4% | 20.1% | 55.2% | 38.4% | 60.2% | 12.8% | 2.48% (active) | 64.7% | 38.2%
16 | O=C(Nc1ccc(Cl)c(C(F)(F)F)c1)c1cncc(C#Cc2cnc3ccc(N4CCOCC4)nn23)c1 | -18.7% (active) | -32.8% (active) | 6.5% (active) | 11.1% | 29.3% | -48.6% (active) | -11.3% (active) | 16.1% | -28.5% (active) | 11.9% | 20.6% | 13.3% | -39.8% (active) | -44.6% (active) | 7.89% (active) | 5.28% (active) | -42% (active) | 6.55% (active) | 11.3%
